Screening data from PubChem.
TDP1 cell noCPT: qHTS for Inhibitors of human tyrosyl-DNA phosphodiesterase 1 (TDP1): qHTS in cells in absence of CPT; DT40 Tdp1-/- hTDP1 cells, no CPT, ATP luminescence, 48 h; Potency, µM (highest dose often 46.2 µM), most hits filed as inhibitors; 420,000 tested, 15% active; AID 686978, 2013; also: nearly all actives have a fitted effect of over 55% in size
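Growth kinetics read by CellTiter-Glo luminescence after ≥48 hr at 37 °C. Cells: DT40 Tdp1-/- stably carrying human TDP1, 400 per well, compound exposure in the absence of CPT (DMSO vehicle).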
DT40 TDP1 CPT: growth inhibition of DT40 Tdp1-/-;hTDP1 cells with camptothecin (screen for TDP1 inhibitors); chicken DT40 Tdp1-/-;hTDP1 cells + 20 nM CPT, ATP luminescence, 48 h; Potency, µM (series often up to 46.2 µM), usual class: inhibitors; 420,000 tested, 12% active; AID 686979; also: nearly all actives have a fitted effect of over 55% in size
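Chicken DT40 Tdp1-/- cells stably complemented with human TDP1 were seeded at 400 cells/well in medium containing 20 nM camptothecin, exposed to pin-transferred compounds, and grown at 37 °C for at least 48 hr. Viability was read as ATP luminescence.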
S-ASM inh: blocks human secretory acid sphingomyelinase; placental ASM, HMU-PC fluorogenic substrate, 60 min; Potency, µM (highest dose often 57.5 µM), actives largely listed as inhibitors; 340,000 tested, 0.006% active
Target sequence (P17405 47-631 limits assumed): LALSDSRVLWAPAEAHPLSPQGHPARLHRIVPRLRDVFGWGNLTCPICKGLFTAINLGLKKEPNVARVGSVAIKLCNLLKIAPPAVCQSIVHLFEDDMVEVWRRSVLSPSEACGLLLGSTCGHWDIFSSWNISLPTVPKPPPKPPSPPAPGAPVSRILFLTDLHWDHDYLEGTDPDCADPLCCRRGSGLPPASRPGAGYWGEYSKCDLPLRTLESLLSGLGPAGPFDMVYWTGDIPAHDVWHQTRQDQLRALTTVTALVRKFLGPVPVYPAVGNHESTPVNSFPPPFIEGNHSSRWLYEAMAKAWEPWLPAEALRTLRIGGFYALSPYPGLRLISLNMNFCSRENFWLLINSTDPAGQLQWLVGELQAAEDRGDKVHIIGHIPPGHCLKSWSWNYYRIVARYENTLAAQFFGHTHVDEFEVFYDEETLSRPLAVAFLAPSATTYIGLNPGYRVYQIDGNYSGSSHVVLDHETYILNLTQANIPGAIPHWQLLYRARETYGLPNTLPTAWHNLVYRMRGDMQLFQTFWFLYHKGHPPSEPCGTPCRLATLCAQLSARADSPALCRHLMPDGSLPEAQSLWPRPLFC
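qHTS format. ASM enzyme prepared from human placenta hydrolyses the fluorogenic substrate HMU-PC0 (9 uM final) over 60 min at 37 °C after a 10 min compound preincubation.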
IL1B secr inh: inhibitors of inflammasome signaling (IL-1 beta secretion); THP-1 LPS/ATP IL-1B secretion, AlphaLISA, 16 h; active compounds read low; activity change, % at 57.5 µM; 360,000 tested, 4.7% active; AID 743279; in the data active = activity change below about -50%; inconclusive = mostly about -30% to -49%
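THP-1 cells pretreated 1 hr with compounds (up to 57.5 uM final), then stimulated with LPS (250 ng/mL final) plus ATP (1.25 mM final); secreted IL-1B measured by AlphaLISA after 16 hr, decreased signal indicating inhibition.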
HepG2 viability: HepG2 cytotoxicity, counter-screen for TGF-b inhibitors; 410,000 tested, 0.76% active; HepG2 CAGA-GFP viability, ATP luminescence, 18 h; Potency, µM (top dose mostly 46.1 µM), hits mostly cytotoxic
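CellTiter-Glo luminescence gave cytotoxicity after 18 hours at 37 degrees C. The cells were HepG2 CAGA-GFP in 1% FBS DMEM, stimulated with 500 pg/mL TGF-beta after compound addition. %Activity was normalised to no-cell wells (complete cell-killing) and DMSO (no toxicity), and curves were fitted and classified.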
TGFb inhibitor: inhibitors of TGF-b signaling. 410,000 tested, 1.2% active. HepG2 CAGA-GFP TGF-b/SMAD3 reporter, GFP fluorescence, 18 h; TGF-beta stimulated, 500 pg/mL final. Potency, µM (top dose mostly 46.1 µM), most hits filed as inhibitors; also: nearly all actives have a fitted effect of over 65% in size
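Inhibition of TGF-beta-driven CAGA-GFP reporter expression in HEPG2 cells is measured by cellular GFP fluorescence after 18 h stimulation with 500 pg/mL recombinant TGF-beta in 1% FBS medium at 37 degrees C.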
Hits are given with their value; . = inactive; ? = inconclusive; / = not tested or not shown; [ ] = remark or other dose. This is a sample that favours compounds with a hit; in the whole collection about 19% have one here. Unless noted, calls follow the shape of the dose curve; as a rule, active = well fitted curve in the direction sought with a large enough effect; inconclusive = small, poorly fitted or top-dose-only effect, or another doubt; inactive = no such curve, though single readings can be large; an effect the other way counts as inactive or inconclusive.

SMILES	TDP1 cell noCPT	DT40 TDP1 CPT	S-ASM inh	IL1B secr inh	HepG2 viability	TGFb inhibitor
Cc1c(C(=O)Nc2cccc(C#N)c2)sc2nc3n(c(=O)c12)CCCCC3	13µM	16µM	/	/	.	.
CCC1CCCCN1C(=O)Cn1c(=O)n(CC2CCC(C(=O)NC)CC2)c(=O)c2sccc21 (stereo unspecified)	.	.	/	/	.	.
COc1ccc(OC)c(CCNC(=O)CC2(CC3=NS(=O)(=O)c4ccccc4N3)CCCC2)c1	?	12µM	.	.	.	?
COc1ccc(-c2cc3ncc(-c4ccccc4)c(N)n3n2)cc1	?	?	.	-54.8	.	?
CC(C)c1ccc(-n2c(-c3ccccc3)c[n+]3c2CCc2ccccc2-3)cc1	0.033µM	0.0073µM	.	-114	.	?
CSc1cccc(NC(=O)CC(c2ccc(F)cc2)N2Cc3ccccc3C2=O)c1 (stereo unspecified)	21µM	23µM	/	/	.	?
CCOC(=O)C(CC)n1cnc2c(nnn2-c2ccc(OC)cc2)c1=O (stereo unspecified)	.	.	.	.	.	.
O=C(Nc1cc(C(F)(F)F)ccc1Cl)C1CCN(c2nnc(-n3cccc3)s2)CC1	?	.	.	.	.	.
CCOc1cc(CNc2ccc3cn[nH]c3c2)ccc1OC	21µM	?	.	.	.	?
CCCC1=Nc2cc(C(=O)NCc3ccccc3)ccc2Sc2ccccc21	3.3µM	4.1µM	/	/	.	?
CCc1nc2ccc(C(=O)Nc3cc(-c4ccccc4)ccc3OC)cn2c1N(CC)CCN(C)C	18µM	16µM	/	.	14µM	?
CC1CCCN(CCOc2cccc(Oc3ccccc3)c2)C1 (stereo unspecified)	?	26µM	.	.	.	.
COc1ccc(Cl)cc1S(=O)(=O)N1CCN=C1C	?	18µM	.	.	.	.
CCOC(=O)c1cnc2ccc(C)cc2c1Sc1ccc(F)cc1	?	?	.	.	.	?
COC(=O)[C@@]12C[C@@H](CC(=O)NCCc3ccccc3OC)C(=O)N(Cc3ccccc3)C1=CCC(C)(C)C2	?	20.6µM	/	?	/	/
O=C(N/N=C/c1c[nH]c2ccccc12)C1COc2ccccc2O1 (stereo unspecified)	13µM	10.3µM	.	.	.	?
COc1ccc(OC)c(CN2CCN(C(=O)c3cccc(S(=O)(=O)Nc4ccc(F)cc4)c3)CC2)c1	?	?	.	.	.	.
COc1ccc(NC(=O)COC(=O)C2CC(=O)N(c3ccc(C)cc3)C2)cc1 (stereo unspecified)	.	.	.	.	.	.
O=C(CSc1nnc(-c2cc3ccccc3cc2O)n1Cc1ccco1)N1CCc2ccccc2C1	?	?	.	-71	.	?
CSc1ncc(C(=O)Nc2cccc(C)c2C)c(C)n1	.	.	.	?	.	.
CCOC(=O)CNc1nc(C(C)(C)C)nc2c1nnn2Cc1ccccc1	?	?	.	.	.	.
CN(Cc1ccccc1)c1nc(CN2CCOCC2)nc2scc(-c3ccccc3)c12	16µM	?	.	.	.	?
Cc1cc(=O)oc2cc(O[C@@H]3O[C@H](CO)[C@H](O)[C@H](O)[C@H]3O)ccc12	.	.	.	.	.	.
Cc1sc2ncnc(SCC(=O)Nc3nc(-c4ccc(F)c(F)c4)cs3)c2c1C	21µM	.	.	.	.	.
CCOc1ccc(C(=O)NCC(=O)N2CCN(C/C=C/c3ccccc3)CC2)cc1OCC	16.4µM	?	.	.	.	.
SMILES	TDP1 cell noCPT	DT40 TDP1 CPT	S-ASM inh	IL1B secr inh	HepG2 viability	TGFb inhibitor
COc1ccc(/C=C2\OC(=O)c3c(OC)cccc32)cc1OC	?	.	.	?	.	.
CCCc1nc2c3ccccc3ccn2c1Cc1cccc(Cl)c1	?	?	/	.	.	.
CCN(CC)CCCNc1cc(C)nc2cc(-c3cccs3)nn12	.	.	.	-101.4	.	.
COc1ccc(Cl)cc1NC(=O)Cc1ccc(NC(=O)N2CCCCc3ccccc32)cc1	21µM	18µM	/	/	.	.
O=S(=O)(NCCCCNS(=O)(=O)c1cccc2cccnc12)c1cccc2cccnc12	.	.	/	/	.	.
Cc1ccc(C)c(NC(=O)CSc2nc3nccnc3c(=O)n2CCc2c[nH]c3ccccc23)c1	12µM	12µM	/	/	.	.
O=C([O-])c1cc(-c2ccccc2)cc(-c2ccccc2)[n+]1CCc1ccc(Cl)cc1	6.5µM	4.6µM	.	?	.	?
COc1cc(C)ccc1OCCSc1nc2ccc(NC(=O)c3ccc4c(c3)OCO4)cc2s1	?	.	/	/	.	.
CCCCN(C(=O)Cn1nnc2ccccc21)C(C(=O)NCCOC)c1ccc(OC)cc1 (stereo unspecified)	.	.	.	.	.	.
COc1ccc(C[C@H]2c3cc(O)c(OC)cc3CC[N+]2(C)[O-])cc1O (stereo partly specified)	21µM	?	.	.	.	?
CC1(C)CSC(=NCCc2ccccc2)N1	.	.	.	.	.	.
CCOC(=O)C(=CNc1nc(-c2ccccc2)c(C(=O)Nc2ccc(-c3ccccc3)cc2)s1)C(=O)OCC	?	16.4µM	.	.	.	.
COC(=O)c1cc(C(=O)OCC(=O)NNC(=O)c2cccs2)cc([N+](=O)[O-])c1	.	.	.	.	.	.
Nc1nc(=S)c2ncn([C@@H]3O[C@H](CO)[C@@H](O)[C@H]3O)c2[nH]1	1.8µM	1.6µM	.	.	.	.
O=C(NCc1cccc(F)c1)Nc1nnc([C@@H]2C[C@H](O)[C@@H](CO)O2)s1	.	.	/	.	.	.
CCOc1ccc(Nc2c(S(=O)(=O)c3ccccc3)cnc3ccc(F)cc23)cc1	?	?	/	/	.	?
CCOc1ccc(-c2nnc(SCC(=O)NC3CCCC3)nc2-c2ccc(OCC)c(OC)c2)cc1OC	?	?	/	/	.	.
COC(=O)c1c(NC(=O)CC2SC(N)=NC2=O)sc2c1CCC(C)C2 (stereo unspecified)	?	.	.	?	.	.
